Test results taken from PubChem BioAssay AID1159580 (chemical genetic matrix, 2015).
Where “and” joins values, the source holds several entries; their conditions need not be identical. Identical values can stand only once. Hit rate of the full screen: of about 5,500 compounds, about 2,000 (36%) were called active. Not shown: some 18% with an inconclusive outcome. Cut-off read from the data, not from the text of the source: active = normalized growth mostly below about 0.91 (no sharp cut-off); inconclusive = no clear call, values can overlap the other calls; inactive = mostly above about 0.92. This is one part of the list.

Assay: chemical genetic growth profiling, strain panel (AID 1159580);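 note: tested at 20 µM; growth read once vehicle control cultures reached saturation at 30 °C; 1 = growth at the plate median or of vehicle wells; lower values mean less growth of the strain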
Conditions: growth OD

Measured: normalized growth

CC(C)NCC(O)c1cc(O)cc(O)c1 (centres undefined)
inactive: S. cerevisiae deletion strains, locus YJR043C, strain POL32, stronger effect = lower value 1.02 | S. cerevisiae deletion strains, locus YJR066W, strain TOR1, stronger effect = lower value 0.916 | S. cerevisiae deletion strains, locus YKL009W, strain mrt4, stronger effect = lower value 0.967 | S. cerevisiae deletion strains, locus YKL068W, stronger effect = lower value 0.989 | S. cerevisiae deletion strains, locus YKL085W, strain MDH1 (second series), stronger effect = lower value 0.979 | S. cerevisiae deletion strains, locus YKL085W, strain MDH1, stronger effect = lower value 0.979 | S. cerevisiae deletion strains, locus YKL160W, strain elf1, stronger effect = lower value 0.983 | S. cerevisiae deletion strains, locus YKL190W, strain CNB1, stronger effect = lower value 0.989 | S. cerevisiae deletion strains, locus YKR001C, strain vps1, stronger effect = lower value 1.02 | S. cerevisiae deletion strains, locus YKR026C, strain gcn3, stronger effect = lower value 1 | S. cerevisiae deletion strains, locus YKR091W, strain srl3, stronger effect = lower value 0.986 | S. cerevisiae deletion strains, locus YLL001W, strain dnm1, stronger effect = lower value 0.951 | S. cerevisiae deletion strains, locus YLL026W, stronger effect = lower value 0.999 | S. cerevisiae deletion strains, locus YLL041C, strain sdh2, stronger effect = lower value 0.99 | S. cerevisiae deletion strains, locus YLR027C, strain aat2, stronger effect = lower value 0.998 | S. cerevisiae deletion strains, locus YLR039C, strain RIC1, stronger effect = lower value 0.995 | S. cerevisiae deletion strains, locus YLR058C, strain SHM2, stronger effect = lower value 0.994 | S. cerevisiae deletion strains, locus YLR102C, strain apc9, stronger effect = lower value 0.994 | S. cerevisiae deletion strains, locus YLR113W, strain HOG1, stronger effect = lower value 0.972 | S. cerevisiae deletion strains, locus YLR221C, strain rsa3, stronger effect = lower value 0.983 | S. cerevisiae deletion strains, locus YLR258W, strain gsy2, stronger effect = lower value 0.993 | S. cerevisiae deletion strains, locus YLR262C, strain YPT6 (second series), stronger effect = lower value 0.972 | S. cerevisiae deletion strains, locus YLR262C, strain YPT6, stronger effect = lower value 0.98 | S. cerevisiae deletion strains, locus YLR268W, strain sec22, stronger effect = lower value 1.01 | S. cerevisiae deletion strains, locus YLR320W, strain mms22, stronger effect = lower value 0.984 | S. cerevisiae deletion strains, locus YLR330W, strain CHS5, stronger effect = lower value 0.998 | S. cerevisiae deletion strains, locus YLR342W, strain FKS1 (second series), stronger effect = lower value 1.01 | S. cerevisiae deletion strains, locus YLR342W, strain FKS1, stronger effect = lower value 0.987 | S. cerevisiae deletion strains, locus YLR357W, strain rsc2, stronger effect = lower value 0.974 | S. cerevisiae deletion strains, locus YLR370C, strain arc18, stronger effect = lower value 0.975 | S. cerevisiae deletion strains, locus YLR371W, strain rom2, stronger effect = lower value 1 | S. cerevisiae deletion strains, locus YLR384C, strain iki3, stronger effect = lower value 0.993 | S. cerevisiae deletion strains, locus YLR418C, strain cdc73, stronger effect = lower value 0.984 | S. cerevisiae deletion strains, locus YML016C, strain PPZ1, stronger effect = lower value 1.01 | S. cerevisiae deletion strains, locus YML032C, strain rad52, stronger effect = lower value 1.01 | S. cerevisiae deletion strains, locus YML120C, strain ndi1, stronger effect = lower value 0.965 | S. cerevisiae deletion strains, locus YML124C, strain tub3, stronger effect = lower value 1 | S. cerevisiae deletion strains, locus YMR058W, strain fet3, stronger effect = lower value 0.996 | S. cerevisiae deletion strains, locus YMR078C, strain ctf18, stronger effect = lower value 0.988 | S. cerevisiae deletion strains, locus YMR125W, strain sto1, stronger effect = lower value 0.971 | S. cerevisiae deletion strains, locus YMR129W, stronger effect = lower value 0.992 | S. cerevisiae deletion strains, locus YMR205C, strain PFK2, stronger effect = lower value 0.955 | S. cerevisiae deletion strains, locus YMR223W, strain ubp8, stronger effect = lower value 0.975 | S. cerevisiae deletion strains, locus YMR231W, strain pep5, stronger effect = lower value 0.998 | S. cerevisiae deletion strains, locus YMR307W, strain GAS1, stronger effect = lower value 1.04 | S. cerevisiae deletion strains, locus YNL067W, strain RPL9B, stronger effect = lower value 0.995 | S. cerevisiae deletion strains, locus YNL071W, strain lat1, stronger effect = lower value 0.98 | S. cerevisiae deletion strains, locus YNL128W, strain TEP1, stronger effect = lower value 0.967 and 0.965 | S. cerevisiae deletion strains, locus YNL153C, strain GIM3, stronger effect = lower value 1.01 | S. cerevisiae deletion strains, locus YNL175C, strain NOP13, stronger effect = lower value 1 | S. cerevisiae deletion strains, locus YNL183C, strain NPR1, stronger effect = lower value 0.924 | S. cerevisiae deletion strains, locus YNL197C, strain WHI3, stronger effect = lower value 1.01 | S. cerevisiae deletion strains, locus YNL209W, strain ssb2, stronger effect = lower value 0.988 | S. cerevisiae deletion strains, locus YNL224C, strain SQS1, stronger effect = lower value 0.997 | S. cerevisiae deletion strains, locus YNL233W, strain BNI4, stronger effect = lower value 0.997 | S. cerevisiae deletion strains, locus YNL248C, strain rpa49, stronger effect = lower value 0.985 | S. cerevisiae deletion strains, locus YNL250W, strain rad50, stronger effect = lower value 0.979 | S. cerevisiae deletion strains, locus YNL271C, strain bni1, stronger effect = lower value 0.98 | S. cerevisiae deletion strains, locus YNL298W, strain CLA4, stronger effect = lower value 0.975 | S. cerevisiae deletion strains, locus YNL307C, strain MCK1, stronger effect = lower value 0.995 | S. cerevisiae deletion strains, locus YNL322C, strain KRE1 (second series), stronger effect = lower value 0.986 | S. cerevisiae deletion strains, locus YNR049C, strain mso1, stronger effect = lower value 0.993 | S. cerevisiae deletion strains, locus YNR052C, strain pop2, stronger effect = lower value 0.987 | S. cerevisiae deletion strains, locus YOL012C, strain htz1 0.863 | S. cerevisiae deletion strains, locus YOL147C, strain pex11, stronger effect = lower value 0.992 | S. cerevisiae deletion strains, locus YOR001W, strain rrp6, stronger effect = lower value 0.994 | S. cerevisiae deletion strains, locus YOR061W, strain CKA2, stronger effect = lower value 1 | S. cerevisiae deletion strains, locus YOR069W, strain VPS5, stronger effect = lower value 0.996 | S. cerevisiae deletion strains, locus YOR070C, strain gyp1, stronger effect = lower value 0.993 | S. cerevisiae deletion strains, locus YOR080W, strain dia2, stronger effect = lower value 1 | S. cerevisiae deletion strains, locus YOR083W, strain WHI5 (second series), stronger effect = lower value 1 | S. cerevisiae deletion strains, locus YOR083W, strain WHI5, stronger effect = lower value 0.96 | S. cerevisiae deletion strains, locus YOR106W, strain vam3, stronger effect = lower value 0.976 | S. cerevisiae deletion strains, locus YOR136W, strain idh2, stronger effect = lower value 0.997 | S. cerevisiae deletion strains, locus YOR144C, strain elg1, stronger effect = lower value 1.01 | S. cerevisiae deletion strains, locus YOR184W, strain ser1, stronger effect = lower value 0.991 | S. cerevisiae deletion strains, locus YOR231W, strain MKK1, stronger effect = lower value 0.97 | S. cerevisiae deletion strains, locus YOR265W, strain rbl2, stronger effect = lower value 0.994 | S. cerevisiae deletion strains, locus YOR270C, strain vph1, stronger effect = lower value 0.98 | S. cerevisiae deletion strains, locus YOR290C, strain snf2, stronger effect = lower value 0.929 | S. cerevisiae deletion strains, locus YOR316C, strain cot1, stronger effect = lower value 0.993 | S. cerevisiae deletion strains, locus YPL051W, strain arl3, stronger effect = lower value 0.989 | S. cerevisiae deletion strains, locus YPL055C, strain LGE1, stronger effect = lower value 1.02 | S. cerevisiae deletion strains, locus YPL078C, strain atp4, stronger effect = lower value 0.967 | S. cerevisiae deletion strains, locus YPL106C, strain sse1, stronger effect = lower value 0.978 | S. cerevisiae deletion strains, locus YPL240C, strain hsp82, stronger effect = lower value 0.984 | S. cerevisiae deletion strains, locus YPL241C, strain CIN2, stronger effect = lower value 0.996 | S. cerevisiae deletion strains, locus YPL256C, strain CLN2, stronger effect = lower value 0.953 | S. cerevisiae deletion strains, locus YPR119W, strain clb2, stronger effect = lower value 0.984 | S. cerevisiae deletion strains, locus YPR141C, strain kar3, stronger effect = lower value 0.976 | S. cerevisiae deletion strains, locus YPR163C, strain tif3, stronger effect = lower value 0.991 | S. cerevisiae deletion strains, locus YPR167C, strain met16, stronger effect = lower value 0.991 | S. cerevisiae deletion strains, strain wtn01, stronger effect = lower value 0.998 | S. cerevisiae strains, strain wild type, stronger effect = lower value 1.01
